About 83,000 compounds went through this panel and 20% of them were active in at least one assay; those are over-represented in the sample as a whole.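 Activity criterion: percent growth below 10, measured after cells in 96-well plates were exposed to a single compound concentration for 48 hours.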 Unmarked numbers belong to inactive results. Calls of active or inactive are those of the source.

For one test, the system named is OVCAR-3 ovarian. The experiment in a line: NCI-60 one-dose screen, 48 h (100 = growth as untreated, 0 = no growth, -100 = all killed). To be noted: 10 µM unless noted.
As for `COc1ccc(OCC(=O)OC(C)C)cc1`, the growth is 99.1%.
With `CC1=C(CCCOC(=O)NCCCl)C2=C(C)C3(CC3)[C@@](C)(O)C(=O)C2=C1`, the growth was 2.71% (active).
`Nc1ccccc1NS(=O)(=O)c1ccc(Cl)cc1`: the growth is 105%.
With `N#Cc1ccc(C2C3=C(CCCC3=O)OC3=C2C(=O)c2ccccc2C3=O)cc1` (stereo not drawn), the growth was -1.75% (active).
Same read-out and setting: the same measure for `C=CCn1c(SCC(=O)Nc2ccc(C(=O)/C=C/c3cc(OC)c(OC)c(OC)c3)cc2)nnc1-c1ccccc1`: 82.3%; for `NS(=O)(=O)c1ccc(C2C3=C(CCCC3=O)OC3=C2C(=O)c2ccccc2C3=O)cc1` (stereo not drawn): -66.1% (active).
The same measure, in the same setting: the same measure for `COc1ccc2nc3nc4ccc[nH]c4cc3c2c1`: 91.8%; for `COc1ccc(Nc2nc(SCC(C)C)nc(-c3ccc(F)cc3)c2C#N)cc1`: 21%; for `NC(=O)CN1C(=O)c2ccccc2C1=O`: 106%.
Still for that read-out and setting: for `COc1cccc(C(=O)OCCn2nc3c4c(cccc42)C(=O)c2ccccc2-3)c1O` the value was 3.88% (active); for `c1ccc(-c2n(Cc3ccc4ccccc4n3)cc[n+]2Cc2ccc3ccccc3c2)cc1`, 6.21% (active).

The subject of a further test is HS 578T breast. Described as above. To be noted: 10 µM unless noted.
On to `O=C(Nc1nc2ccc(C(F)(F)F)cc2s1)c1cc(Cl)ccc1O`, for which the growth is 5.64% (active).
For `NC(N)=NC(N)=Nc1cc2ccccc2c2ccccc12`, the growth was 46.5%.
Still for that read-out and setting: for `CC(=O)Oc1c2c(nc3c1c1ccccc1n3Cc1ccccc1)-c1ccccc1C2` the value was 94.4%; for `CN1C(=O)c2cc(Cl)nc3c(NC(=O)c4cccc(Cl)c4)c(Cl)c(NC(=O)c4cccc(Cl)c4)c1c23`, -12.3% (active).
As for `CCOCCc1c(O)nc(SC)[nH]c1=O`, the growth was 92.9%.
Turning to `COc1ccc2[nH]c(=O)c(/C=C/C(=O)/C=C/c3ccc(O)c(OC)c3)cc2c1`, the growth is 25.5%.
For `CCOC(=O)c1c(C)nc2c(c1N)/C(=C/c1cccs1)C(=O)N2Cc1ccccc1`, the growth is 93.2%.
On the same count and under the same terms, for `O=C(CCc1nnc2sc(OCc3ccccc3)nn12)c1nc2ccc([N+](=O)[O-])cc2[nH]1` the value was 88.2%; for `COc1ccc2c(c1)Oc1nc(N)c(C#N)c(N)c1C2Sc1ccc(O)cc1` (stereo not drawn), 109%; for `O=C(Nc1nccs1)c1noc2ccccc12`, 97%.
With `Cc1cccc(C)c1NCc1nnc(-c2ccco2)o1`, the growth was 91.5%.
Consider `CCOC(=O)C1=C(C)n2nc(CC#N)c(C#N)c2NC1c1ccc(Cl)cc1` (stereo not drawn), for which the growth was 106%.
For `CCOc1ccccc1C(=O)/C=C/c1cc2ccccc2[nH]c1=O`, the growth is 60.1%.
Take `COc1cc(NC(=O)Nc2cnc(Nc3ccc(N4CCOCC4)cc3)nc2Oc2ccc(F)cc2)cc(OC)c1`: the growth is 85.7%.
As to `Cc1cc(Cl)cc(CN(Cc2ccccc2)Cc2c(O)ccc3ccccc23)c1O`, the growth was 102%.
Consider `NC[C@@H]1CCN(c2cc3c(cc2F)c(=O)n(N)c(=O)n3Cc2ccc(-c3ccccc3)cc2)C1`, for which the growth was 82.9%.
On to `O=C(/C(=C/c1ccc([N+](=O)[O-])cc1)SCc1ccc(F)cc1)c1ccc(Cl)cc1`, for which the growth is 27.1%.
Regarding `COc1ccc(Cl)c([N+](=O)[O-])c1`, the growth was 105%.
On to `COc1cc(C)ccc1Oc1nc(Nc2ccc(N3CCOCC3)cc2)ncc1N=Cc1cc(C(F)(F)F)cc(C(F)(F)F)c1`, for which the growth was 61.9%.
On the same count and under the same terms, for `c1ccc(-c2cn3ccnc3c(-c3ccc4c(c3)ncn4C3CCCCC3)n2)cc1` the value was 101%.
For `Nc1c(C(=O)Nc2cccc3ccccc23)sc2nc3c(cc12)COCC3`, the growth is 35.8%.
Same read-out and setting: for `O=C1CCC23OC(C(O)c4ccccc4N12)C1C(Br)=NOC13` (stereo not drawn) the value was 106%.
As for `O=Cc1[nH]c(Sc2ccccc2)c2ccccc12`, the growth is 64.9%.
The same measure, in the same setting: for `CCOC(=O)c1sc(/N=C2\NC(=O)/C(=C/c3ccc(N4CCN(C)CC4)cc3)S2)nc1C` the value was 107%; for `COc1cc(C2=NN(c3ccccc3)C(c3cccc(Nc4ccnc5cc(C(F)(F)F)ccc45)c3)C2)cc(OC)c1OC` (stereo not drawn), 99%; for `COc1ccc(-c2cc(-c3nnc(SCC(=O)Nc4ccc(/C(C)=N\O)cc4)n3-c3ccccc3)c3cc(OC)ccc3n2)cc1`, 82.7%.
Same read-out and setting: the same measure for `COc1ccc(OCC(=O)OC(C)C)cc1`: 100%.
For `CC1=C(CCCOC(=O)NCCCl)C2=C(C)C3(CC3)[C@@](C)(O)C(=O)C2=C1`, the growth was 99.8%.
With `Nc1ccccc1NS(=O)(=O)c1ccc(Cl)cc1`, the growth was 98.6%.
The same measure, in the same setting: the same measure for `N#Cc1ccc(C2C3=C(CCCC3=O)OC3=C2C(=O)c2ccccc2C3=O)cc1` (stereo not drawn): 90.8%; for `C=CCn1c(SCC(=O)Nc2ccc(C(=O)/C=C/c3cc(OC)c(OC)c(OC)c3)cc2)nnc1-c1ccccc1`: 102%; for `NS(=O)(=O)c1ccc(C2C3=C(CCCC3=O)OC3=C2C(=O)c2ccccc2C3=O)cc1` (stereo not drawn): -5.38% (active).
As for `COc1ccc2nc3nc4ccc[nH]c4cc3c2c1`, the growth is 92.5%.
For `COc1ccc(Nc2nc(SCC(C)C)nc(-c3ccc(F)cc3)c2C#N)cc1`, the growth is 79.1%.
Still for that read-out and setting: the same measure for `NC(=O)CN1C(=O)c2ccccc2C1=O`: 104%.
As to `COc1cccc(C(=O)OCCn2nc3c4c(cccc42)C(=O)c2ccccc2-3)c1O`, the growth is 20.1%.
Turning to `c1ccc(-c2n(Cc3ccc4ccccc4n3)cc[n+]2Cc2ccc3ccccc3c2)cc1`, the growth was 15.1%.
